Records with an inconclusive call do not appear. Activity calls are given as the source filed them. The call rests on the fitted dose curve.
Potency means the concentration at half of the fitted maximal effect.

The target in the test is Cytochrome P450 1A2 (Homo sapiens) (UniProt P05177). The test can be described thus: p450-cyp1a2 (AID 410). The note with it: recombinant CYP1A2, luciferin-ME demethylation, luminescence; series mostly up to 57 µM. The essentials: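 20nM CYP1A2, 100uM Luciferin-ME (=Km), 100mM KPO4; cpd 10 min RT; +NADPH regen, 60 min RT; stop/detect 20 min; luminescence. Normalized to furafylline 57 uM = full inhibition.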
Chain of Cytochrome P450 1A2 (Homo sapiens) (P05177 whole entry, looked up): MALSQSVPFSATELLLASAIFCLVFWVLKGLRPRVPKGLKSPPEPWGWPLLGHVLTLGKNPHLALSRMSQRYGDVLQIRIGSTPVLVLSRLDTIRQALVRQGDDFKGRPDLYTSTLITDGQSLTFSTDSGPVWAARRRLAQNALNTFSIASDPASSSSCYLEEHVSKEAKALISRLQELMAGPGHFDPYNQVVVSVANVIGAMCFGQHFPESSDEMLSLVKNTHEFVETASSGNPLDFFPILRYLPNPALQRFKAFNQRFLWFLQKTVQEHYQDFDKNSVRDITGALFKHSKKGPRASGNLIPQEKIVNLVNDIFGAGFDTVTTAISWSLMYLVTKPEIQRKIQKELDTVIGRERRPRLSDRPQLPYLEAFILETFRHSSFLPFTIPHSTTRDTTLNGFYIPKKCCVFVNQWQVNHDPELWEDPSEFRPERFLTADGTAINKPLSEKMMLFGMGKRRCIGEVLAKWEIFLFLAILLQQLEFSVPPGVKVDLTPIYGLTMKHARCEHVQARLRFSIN
Take `CN(C)Cc1ccccc1-c1cc(N(C)Cc2ccco2)ncn1`: the Potency is 15.8 µM (active).

As to `c1cncc(-c2cncnc2NC2CCNCC2)c1`, the Potency was 12.6 µM (active).

`CN(C)c1ncc2nc(-c3ccccc3)c(=O)n(-c3ccccc3)c2n1`: the Potency is 0.398 µM (active).

As for `CN1CCN(c2ncc3nc(-c4cc(F)cc(F)c4)c(=O)n(C4CC4)c3n2)CC1`, the Potency was 15.8 µM (active).

Consider `O=c1c(-c2ccc(F)cc2)nc2cnc(N3CCNCC3)nc2n1Cc1ccc(F)cc1`, for which the Potency was 15.8 µM (active).

Take `O=c1c(-c2cc(F)cc(F)c2)nc2cncnc2n1-c1ccccc1`: the Potency was 12.6 µM (active).

For `CN(Cc1ccco1)c1ncncc1-c1ccccc1Cl`, the Potency is 25.1 µM (active).

Take `O=c1cnc2cnc(N3CCOCC3)nc2n1CCc1ccccc1`: the Potency is 3.16 µM (active).

For `CN1CCN(c2ncncc2-c2ccc(C(=O)N(C)C)cc2)CC1`, the Potency is 15.8 µM (active).

Turning to `CC(=O)NCCNc1ncncc1-c1ccccc1C`, the Potency was 25.1 µM (active).

Take `COCCn1c(=O)cnc2cnc(Oc3ccccc3)nc21`: the Potency is 15.8 µM (active).

`COc1ccc(CNc2ccnc(-c3ccc4c(c3)OCO4)n2)c(OC)c1`: the Potency is 1.26 µM (active).

On to `COc1ncc2nc(-c3cc(F)cc(F)c3)c(=O)n(C)c2n1`, for which the Potency was 2 µM (active).

`COc1ccc(-c2nc3cnc(N4CCN(C)CC4)nc3n(Cc3ccc(F)cc3)c2=O)cc1`: the Potency is 10 µM (active).

On to `COCCn1c(=O)c(-c2cc(F)cc(F)c2)nc2cnc(N3CCOCC3)nc21`, for which the Potency was 12.6 µM (active).

Turning to `CN(C)c1ncnc2ccc(-c3cccnc3)cc12`, the Potency is 0.2 µM (active).

`CCNc1ncc2nc(-c3cn(C)c4ccccc34)c(=O)n(Cc3cccc(OC)c3)c2n1`: the Potency is 12.6 µM (active).

Regarding `COc1ccc(Oc2ncc3nc(C)c(=O)n(-c4ccccc4)c3n2)cc1`, the Potency was 7.94 µM (active).

On to `CN(C)Cc1ccccc1-c1nc(NCc2cccs2)c2ccccc2n1`, for which the Potency was 1 µM (active).

On to `CN(Cc1ccco1)c1ncncc1-c1cccc(C#N)c1`, for which the Potency was 12.6 µM (active).

In the case of `O=c1c(-c2ccc(F)cc2)nc2cnc(N3CCOCC3)nc2n1Cc1cccs1`, the Potency was 12.6 µM (active).

On to `CCNc1ncc2nc(-c3ccc(Cl)cc3)c(=O)n(C[C@H]3CCCO3)c2n1`, for which the Potency was 0.794 µM (active).

In the case of `COc1ccc(-n2c(=O)c(-c3cccs3)nc3cnc(N(C)C)nc32)cc1`, the Potency entry is “inactive”.

With `Cn1cc(-c2nc3cnc(Oc4ccccc4)nc3n(C3CC3)c2=O)c2ccccc21`, the Potency is 5.01 µM (active).

As for `O=c1c(-c2cccs2)nc2cnc(N3CCOCC3)nc2n1Cc1ccc(F)cc1`, the Potency is 20 µM (active).

Consider `O=c1c(-c2ccc(F)cc2)nc2cnc(Nc3ccccc3)nc2n1C[C@H]1CCCO1`, for which the Potency is 2 µM (active).

Consider `c1ccc(Nc2cc(-c3ccoc3)ncn2)cc1`, for which the Potency is 15.8 µM (active).

As to `COc1ccc(Oc2ncc3nc(-c4cn(C)c5ccccc45)c(=O)n(C4CC4)c3n2)cc1`, the Potency is 12.6 µM (active).

For `COCCNc1ncncc1-c1c(C)noc1C`, the Potency entry is “inactive”.

As for `Cc1noc(C)c1-c1ccc2ncnc(Nc3ccc(F)cc3)c2c1`, the Potency is 3.98 µM (active).

Turning to `O=c1c(-c2cccs2)nc2cnc(N3CCOCC3)nc2n1Cc1cccs1`, the Potency is 15.8 µM (active).

Regarding `Cc1noc(C)c1-c1ccc2ncnc(N(C)C)c2c1`, the Potency was 0.631 µM (active).

Take `CC(=O)NCCNc1ncnc2ccc(-c3c(C)noc3C)cc12`: the Potency was 15.8 µM (active).

With `CN1CCN(c2ncc3nc(-c4ccc(Cl)cc4)c(=O)n(Cc4cccs4)c3n2)CC1`, the Potency is 10 µM (active).

In the case of `CN(Cc1ccco1)c1ncncc1-c1ccoc1`, the Potency was 15.8 µM (active).

For the origin of these results see PubChem BioAssay (NCATS).
